Data: PubChem BioAssay (EPA / NIEHS)
Results filed as inconclusive are left out. Activity calls are given as the source filed them. The calls were made as follows, unless noted: active = hit-call score of the fitted dose curve at least 0.9, where 1 is the maximum; inconclusive = response in the unintended direction; inactive = score below 0.9.

Experiments:
[1] = biological target: Retinoic acid receptor RXR-alpha (Homo sapiens) (UniProt P19793); assay: ATG_RXRa_TRANS: Attagene TRANS-FACTORIAL HepG2 Assay for human Retinoid X Receptor alpha (RXRa) (AID 2283012)
Chain of Retinoic acid receptor RXR-alpha (Homo sapiens) (P19793 whole entry, looked up, the tested form may be a part): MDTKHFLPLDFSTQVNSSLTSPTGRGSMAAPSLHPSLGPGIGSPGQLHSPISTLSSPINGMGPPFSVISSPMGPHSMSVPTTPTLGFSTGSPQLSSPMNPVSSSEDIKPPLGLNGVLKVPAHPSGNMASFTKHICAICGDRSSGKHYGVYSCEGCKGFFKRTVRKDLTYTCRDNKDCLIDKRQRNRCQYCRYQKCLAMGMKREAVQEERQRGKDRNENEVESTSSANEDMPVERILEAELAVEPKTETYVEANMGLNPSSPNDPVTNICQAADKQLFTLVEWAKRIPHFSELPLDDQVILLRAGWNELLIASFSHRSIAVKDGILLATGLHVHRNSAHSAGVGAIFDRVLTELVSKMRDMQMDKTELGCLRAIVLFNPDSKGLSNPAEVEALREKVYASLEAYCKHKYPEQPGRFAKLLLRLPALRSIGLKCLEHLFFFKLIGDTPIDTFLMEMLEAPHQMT
In short: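 TRANS format reporting activity of exogenous RXRa-Gal4 chimera in transiently transfected HepG2, 24 h exposure. Reporter transcripts quantified by RT-PCR with capillary electrophoresis, with gain of signal scored relative to DMSO.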

[2] = biological target: human Retinoid X Receptor beta (RXRb), RXRB (gene 6257) (UniProt P28702); assay: ATG_RXRb_TRANS: Attagene TRANS-FACTORIAL HepG2 Assay for human Retinoid X Receptor beta (RXRb) (AID 2283013)
Chain of human Retinoid X Receptor beta (RXRb), RXRB (gene 6257) (P28702 whole entry, looked up, the tested form may be a part): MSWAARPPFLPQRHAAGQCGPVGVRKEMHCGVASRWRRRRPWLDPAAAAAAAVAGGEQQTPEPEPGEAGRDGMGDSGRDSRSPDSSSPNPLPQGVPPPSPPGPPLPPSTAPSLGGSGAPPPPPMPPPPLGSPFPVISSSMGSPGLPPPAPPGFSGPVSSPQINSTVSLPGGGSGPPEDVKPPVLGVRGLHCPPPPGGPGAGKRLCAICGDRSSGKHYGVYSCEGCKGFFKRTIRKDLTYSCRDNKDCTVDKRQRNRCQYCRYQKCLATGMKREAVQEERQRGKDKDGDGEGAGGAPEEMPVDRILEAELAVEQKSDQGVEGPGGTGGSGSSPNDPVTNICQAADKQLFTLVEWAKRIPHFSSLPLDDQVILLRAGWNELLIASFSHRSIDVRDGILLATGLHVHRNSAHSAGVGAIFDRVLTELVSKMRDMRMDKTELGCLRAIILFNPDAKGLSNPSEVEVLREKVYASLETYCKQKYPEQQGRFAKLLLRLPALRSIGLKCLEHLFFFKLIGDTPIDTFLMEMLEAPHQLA
In short: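 Readout is reporter transcript induction after 24 h dosing. It is measured by RT-PCR of total RNA followed by fluorescent capillary electrophoresis. HepG2 liver cells carry transfected multiple reporter units driven by an exogenous RXRb-Gal4 fusion; activity is relative to DMSO.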

[3] = biological target: human Thyroid Receptor alpha (THRa1), THRA (gene 7067) (UniProt P10827); assay: ATG_THRa1_TRANS: Attagene TRANS-FACTORIAL HepG2 Assay for human Thyroid Receptor alpha (THRa1) (AID 2283014)
Chain of human Thyroid Receptor alpha (THRa1), THRA (gene 7067) (P10827 whole entry, looked up, the tested form may be a part): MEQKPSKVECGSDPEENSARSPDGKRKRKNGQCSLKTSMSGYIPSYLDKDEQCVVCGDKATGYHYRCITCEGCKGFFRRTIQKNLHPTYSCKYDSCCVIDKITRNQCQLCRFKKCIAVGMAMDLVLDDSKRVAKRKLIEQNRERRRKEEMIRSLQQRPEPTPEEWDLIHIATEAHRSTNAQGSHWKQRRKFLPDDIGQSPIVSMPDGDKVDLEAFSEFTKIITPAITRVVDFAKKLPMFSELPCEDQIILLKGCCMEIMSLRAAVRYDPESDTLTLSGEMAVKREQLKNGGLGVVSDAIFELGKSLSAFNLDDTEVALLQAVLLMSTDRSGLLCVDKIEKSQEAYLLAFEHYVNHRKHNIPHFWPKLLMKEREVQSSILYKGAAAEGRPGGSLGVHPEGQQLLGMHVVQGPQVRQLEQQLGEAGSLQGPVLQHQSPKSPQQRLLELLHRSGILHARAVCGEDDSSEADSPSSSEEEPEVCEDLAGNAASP
In short: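 HepG2 cells transiently transfected with chimeric NR-Gal4 and GAL4-UAS reporter units, dosed 24 h. Reporter mRNA quantified by RT-PCR, fluorescent labeling, HpaI digestion and capillary electrophoresis; gain-of-signal fit versus DMSO.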

[4] = biological target: human Vitamin D Receptor (VDR), VDR (gene 7421) (UniProt P11473); assay: ATG_VDR_TRANS: Attagene TRANS-FACTORIAL HepG2 Assay for human Vitamin D Receptor (VDR) (AID 2283022)
Chain of human Vitamin D Receptor (VDR), VDR (gene 7421) (P11473 whole entry, looked up, the tested form may be a part): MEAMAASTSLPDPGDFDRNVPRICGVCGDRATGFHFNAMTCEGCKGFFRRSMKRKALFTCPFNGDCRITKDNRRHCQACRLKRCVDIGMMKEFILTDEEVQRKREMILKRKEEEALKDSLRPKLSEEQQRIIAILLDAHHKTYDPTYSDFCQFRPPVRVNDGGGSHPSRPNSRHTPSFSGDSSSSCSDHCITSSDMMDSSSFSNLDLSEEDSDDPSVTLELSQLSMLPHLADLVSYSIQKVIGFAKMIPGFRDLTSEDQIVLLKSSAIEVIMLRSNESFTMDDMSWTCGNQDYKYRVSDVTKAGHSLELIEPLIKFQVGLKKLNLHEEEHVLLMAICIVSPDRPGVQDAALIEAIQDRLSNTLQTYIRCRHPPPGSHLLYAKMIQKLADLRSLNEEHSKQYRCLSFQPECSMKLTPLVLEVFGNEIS
In short: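 HepG2 cells were transiently transfected with GAL4-UAS reporter units and a chimeric VDR-Gal4 construct, then dosed for 24 hours. Reporter mRNA was quantified by RT-PCR, fluorescent labeling, HpaI digestion and capillary electrophoresis; gain of signal analysed vs DMSO.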

[5] = read-out: E-selectin (Homo sapiens) (UniProt P16581); assay: BSK_3C_Eselectin: BioMAP Diversity Plus: 3C Assay for Eselectin Biomarker Activity (AID 2283015; active = hit-call score of the fitted dose curve at least 0.9, where 1 is the maximum; inactive = score below 0.9); settings: primary human endothelial cells (HUVEC); actives raise or lower the signal
In short: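 Primary human umbilical vein endothelial cells (3C system), read 24 h after compound addition; E-selectin measured by ELISA. Bidirectional curve fitting against DMSO baseline; cytotoxicity by parallel SRB total-protein staining.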

[6] = read-out: Monocyte Chemoattractant Protein-1 (MCP1), CCL2 (gene 6347); assay: BSK_3C_MCP1: BioMAP Diversity Plus: 3C Assay for Monocyte Chemoattractant Protein-1 (MCP1) Biomarker Activity (AID 2283017; active = hit-call score of the fitted dose curve at least 0.9, where 1 is the maximum; inactive = score below 0.9); settings: primary human endothelial cells (HUVEC); actives raise or lower the signal
In short: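 Human umbilical vein endothelial cells (3C system) exposed to chemicals for 24 h; MCP-1 quantified by ELISA against the DMSO baseline with bidirectional fitting, and parallel SRB staining used to assess cytotoxicity.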

[7] = read-out: Monocyte Chemoattractant Protein-1 (MCP1), CCL2 (gene 6347); assay: BSK_4H_MCP1: BioMAP Diversity Plus: 4H Assay for Monocyte Chemoattractant Protein-1 (MCP1) Biomarker Activity (AID 2283018; active = hit-call score of the fitted dose curve at least 0.9, where 1 is the maximum; inactive = score below 0.9); settings: primary human endothelial cells (HUVEC); actives raise or lower the signal
In short: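 ELISA of MCP-1 (CCL2) 24 h after chemical dosing of HUVEC in the BioMAP 4H system. Gain or loss versus DMSO fitted; parallel SRB staining (560 nm) tracked overt cytotoxicity.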

[8] = read-out: Human Leukocyte Antigen - DR isotype (HLADR), HLA-DRA (gene 3122); assay: BSK_3C_HLADR: BioMAP Diversity Plus: 3C Assay for Human Leukocyte Antigen - DR isotype (HLADR) Biomarker Activity (AID 2283019; active = hit-call score of the fitted dose curve at least 0.9, where 1 is the maximum; inactive = score below 0.9); settings: primary human endothelial cells (HUVEC); actives raise or lower the signal
In short: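 HUVEC monoculture, HLA-DR measured by ELISA 24 h after chemical dosing. Fitted bidirectionally against DMSO baseline; parallel SRB staining assessed cytotoxicity, with 3C proliferation read by SRB at 48 h.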

[9] = read-out: Interleukin-8 (IL8), CXCL8 (gene 3576); assay: BSK_3C_IL8: BioMAP Diversity Plus: 3C Assay for Interleukin-8 (IL8) Biomarker Activity (AID 2283020; active = hit-call score of the fitted dose curve at least 0.9, where 1 is the maximum; inactive = score below 0.9); settings: primary human endothelial cells (HUVEC); actives raise or lower the signal
In short: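 IL-8 was measured by ELISA in HUVEC cultures 24 h after chemical dosing, with gain or loss of signal fitted relative to DMSO. Parallel SRB total-protein staining tracked overt cytotoxicity.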

[10] = read-out: Monokine induced gamma interferon (MIG), CXCL9 (gene 4283); assay: BSK_3C_MIG: BioMAP Diversity Plus: 3C Assay for Monokine induced gamma interferon (MIG) Biomarker Activity (AID 2283021; active = hit-call score of the fitted dose curve at least 0.9, where 1 is the maximum; inactive = score below 0.9;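 as to AC50: MIG protein level measured by immunoassay in the treated endothelial cultures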); settings: primary human endothelial cells (HUVEC); actives raise or lower the signal
In short: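 ELISA measurement of MIG in human umbilical vein endothelial cells 24 h after treatment. Cytotoxicity tracked by SRB staining in parallel cultures; gain or loss of signal fitted relative to DMSO.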

[11] = BSK_3C_SRB: Viability Assessment in the BioMAP Diversity Plus: 3C Assay (AID 2283023; active = hit-call score of the fitted dose curve at least 0.9, where 1 is the maximum; inactive = score below 0.9;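 also: fitted both ways against DMSO so a hit may be signal rise or drop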); settings: primary human endothelial cells (HUVEC)
In short: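 Human umbilical vein endothelial cells in the 3C system, treated 24 h. Total protein measured by 0.1% sulforhodamine B staining after 10% TCA fixation, read at 560 nm; bidirectional fit versus DMSO.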

[12] = BSK_3C_Vis: BioMAP Diversity Plus: 3C Assay for Morphology Visualization (AID 2283025; active = hit-call score of the fitted dose curve at least 0.9, where 1 is the maximum; inactive = score below 0.9;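 also: fitted both ways so gain or loss versus DMSO counts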;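 as to AC50: light microscopy image of cell morphology used as background control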); settings: primary human endothelial cells (HUVEC)
In short: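 Light-microscopy visualization of HUVEC cultures at 24 h post-treatment, with DMSO as baseline for bidirectional fitting.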

[13] = read-out: Pselectin, SELP (gene 6403); assay: BSK_4H_Pselectin: BioMAP Diversity Plus: 4H Assay for Pselectin Biomarker Activity (AID 2283026; active = hit-call score of the fitted dose curve at least 0.9, where 1 is the maximum; inactive = score below 0.9); settings: primary human endothelial cells (HUVEC); actives raise or lower the signal
In short: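 ELISA of surface P-selectin on HUVEC, 24 h after dosing, with parallel SRB staining (0.1% after 10% TCA fixation, 560 nm) for overt cytotoxicity. Activity fitted in both directions relative to DMSO.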

[14] = BSK_4H_SRB: Viability Assessment in the BioMAP Diversity Plus: 4H Assay (AID 2283027; active = hit-call score of the fitted dose curve at least 0.9, where 1 is the maximum; inactive = score below 0.9;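 also: cells exposed to compound for 24 h before staining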;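 as to AC50: curves fitted both ways versus DMSO so AC50 may be loss or gain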); settings: primary human endothelial cells (HUVEC)
In short: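 HUVEC, 24 h post-dose; 10% TCA fix, 0.1% SRB stain, A560 nm. Total protein = overt cytotoxicity, parallel to biomarker read. Bidirectional fit vs DMSO baseline.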

[15] = BSK_BE3C_SRB: Viability Assessment in the BioMAP Diversity Plus: BE3C Assay (AID 2283028; active = hit-call score of the fitted dose curve at least 0.9, where 1 is the maximum; inactive = score below 0.9;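 as to AC50: fitted both ways so AC50 may mark signal gain or loss versus DMSO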); settings: primary human bronchial epithelial cells
In short: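 Human bronchial epithelial primary cells in confluent culture, 24 h after chemical dosing; total protein by 0.1% SRB staining after 10% TCA fixation, read at 560 nm. Bidirectional fitting versus DMSO baseline.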

[16] = read-out: Thrombomodulin, THBD (gene 7056); assay: BSK_3C_Thrombomodulin: BioMAP Diversity Plus: 3C Assay for Thrombomodulin Biomarker Activity (AID 2283029; active = hit-call score of the fitted dose curve at least 0.9, where 1 is the maximum; inactive = score below 0.9); settings: primary human endothelial cells (HUVEC); actives raise or lower the signal
In short: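 ELISA measurement of thrombomodulin on HUVEC surface 24 h after chemical dosing; activity fitted in both directions relative to DMSO vehicle.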

[17] = read-out: Urokinase-type plasminogen activator receptor (uPAR), PLAUR (gene 5329); assay: BSK_4H_uPAR: BioMAP Diversity Plus: 4H Assay for Urokinase-type plasminogen activator receptor (uPAR) Biomarker Activity (AID 2283030; active = hit-call score of the fitted dose curve at least 0.9, where 1 is the maximum; inactive = score below 0.9); settings: primary human endothelial cells (HUVEC); actives raise or lower the signal
In short: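 Human umbilical vein endothelial cells in the 4H system, 24 h after chemical dosing. Cell-surface uPAR measured by ELISA, fitted in both directions versus DMSO; cytotoxicity checked by SRB total protein in parallel cultures.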

[18] = read-out: Vascular endothelial growth factor receptor 2 (Homo sapiens) (UniProt P35968); assay: BSK_4H_VEGFRII: BioMAP Diversity Plus: 4H Assay for Vascular endothelial growth factor receptor 2 (VEGFR2) Biomarker Activity (AID 2283031; active = hit-call score of the fitted dose curve at least 0.9, where 1 is the maximum; inactive = score below 0.9;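 as to AC50: cell-surface VEGFR2 protein level quantified by ELISA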); settings: primary human endothelial cells (HUVEC); actives raise or lower the signal
In short: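 Primary human umbilical vein endothelial cells (4H system), 24 h exposure; cell-surface VEGFR2 measured by ELISA. Bidirectional fitting versus DMSO; cytotoxicity checked in parallel by SRB total-protein staining.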

[19] = read-out: Matrix Metallopeptidase 1 (MMP1), MMP1 (gene 4312); assay: BSK_BE3C_MMP1: BioMAP Diversity Plus: BE3C Assay for Matrix Metallopeptidase 1 (MMP1) Biomarker Activity (AID 2283024; active = hit-call score of the fitted dose curve at least 0.9, where 1 is the maximum; inactive = score below 0.9); settings: primary human bronchial epithelial cells; actives raise or lower the signal
In short: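 ELISA measurement of MMP-1 after 24 h compound exposure of primary human bronchial epithelial cells. Changes in either direction fitted relative to DMSO; parallel SRB staining checked overt cytotoxicity.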

Measured: AC50

Chain of E-selectin (Homo sapiens) (P16581 whole entry, looked up): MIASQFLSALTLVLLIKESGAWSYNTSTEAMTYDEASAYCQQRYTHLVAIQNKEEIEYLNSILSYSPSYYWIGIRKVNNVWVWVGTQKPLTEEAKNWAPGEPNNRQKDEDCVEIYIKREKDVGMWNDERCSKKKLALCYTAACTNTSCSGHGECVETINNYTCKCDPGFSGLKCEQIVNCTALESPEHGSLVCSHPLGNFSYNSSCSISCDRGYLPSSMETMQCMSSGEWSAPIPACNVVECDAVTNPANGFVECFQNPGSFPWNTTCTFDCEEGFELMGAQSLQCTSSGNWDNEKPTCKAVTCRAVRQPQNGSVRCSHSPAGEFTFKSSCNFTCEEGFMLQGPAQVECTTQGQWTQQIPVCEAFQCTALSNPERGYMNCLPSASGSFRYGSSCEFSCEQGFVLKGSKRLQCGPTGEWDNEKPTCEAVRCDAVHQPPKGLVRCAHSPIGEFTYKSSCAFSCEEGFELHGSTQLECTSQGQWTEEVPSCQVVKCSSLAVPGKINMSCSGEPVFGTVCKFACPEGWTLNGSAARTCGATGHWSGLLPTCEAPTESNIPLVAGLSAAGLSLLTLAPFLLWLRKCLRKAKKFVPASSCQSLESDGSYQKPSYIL

CCCCCCCCCCCC(=O)O
inactive: [1] | [2]

O=C1C=CC(=O)N1c1cccc(N2C(=O)C=CC2=O)c1
inactive: [1] | [2] | [3]

CC(=O)CC(C)C
inactive: [1] | [2] | [3] | [4]

C=COC(=O)C(C)(C)CCCCCC
inactive: [1] | [3] | [15]
active: [2] 62 µM | [5] 32.7 µM | [6] 31.3 µM | [7] 20 µM | [8] 33.6 µM | [9] 30.2 µM | [10] 33.9 µM | [11] 34.6 µM | [12] 37.8 µM | [13] 32.4 µM | [14] 34.3 µM | [16] 20 µM | [17] 32.6 µM | [18] 25.6 µM

FC(F)=C(F)C(F)(F)C(F)(F)C(F)(F)C(F)F
inactive: [1]

CC1=CC(=O)c2ccccc2C1=O
inactive: [1] | [2]

Cc1cc(C(=C2C=CC(=Nc3ccc(S(=O)(=O)O)cc3)C=C2)c2ccc(Nc3ccc(S(=O)(=O)O)cc3)cc2)cc(S(=O)(=O)O)c1N
inactive: [1]

Cc1ccc(S(=O)(=O)O)cc1
inactive: [1] | [2] | [3] | [4]

CCCCN(C)C
inactive: [1] | [2]

Clc1ccc2c(Cl)ccnc2c1
inactive: [1] | [2] | [3]

O=C(NCc1ncc(C(F)(F)F)cc1Cl)c1c(Cl)cccc1Cl
inactive: [1] | [2] | [3] | [6] | [7] | [8] | [9] | [10] | [4] | [11] | [12] | [13] | [14] | [15] | [16] | [17] | [18]

FC(OC(F)(F)C(F)(F)C(F)(F)F)C(F)(F)F (configuration not stated)
inactive: [1] | [2] | [4]

O=S(=O)(O)c1ccccc1
inactive: [1] | [2] | [4]

CCN(CCC#N)c1ccccc1
inactive: [1] | [2] | [4]

CCCCc1oc2ccccc2c1C(=O)c1cc(I)c(OCCN(CC)CC)c(I)c1
inactive: [1] | [2] | [16]
active: [6] 21.6 µM | [7] 15.1 µM | [8] 9.35 µM | [9] 17.7 µM | [10] 25.7 µM | [4] 47.5 µM | [11] 8.48 µM | [19] 25 µM | [12] 9.65 µM | [13] 9.72 µM | [14] 13.1 µM | [15] 25.4 µM | [17] 15.1 µM | [18] 21.2 µM

CCc1cccc(CC)c1N(COC)C(=O)CS(=O)(=O)O
inactive: [1] | [3]

Cc1ccc2ccc3ccc(C)cc3c2c1
inactive: [1] | [4]
active: [2] 12.9 µM
